Rab9 prom act: Rab9 promoter activation | Huh7 Rab9 promoter-luciferase reporter, luminescence, 24 h | Potency, µM (series often up to 9.22 µM), inactives show at the top dose activation, negative = inhibition, actives largely listed as activators | 320,000 tested, 2.8% active; note: % of control where 0% means no effect; nearly all actives have a fitted effect of over 60% in size
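Promoter activation is measured as luciferase luminescence in Huh7 cells stably transfected with a Rab9 promoter–luciferase construct, following 24 h compound exposure at 37 °C and 10 min reagent incubation at ambient temperature.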
FLuc modulator: counter-screen for miR-21 project: firefly luciferase inhibitors or activators | P08659 | AID 588342 | purified FLuc, Km substrates, luminescence inhibition | 360,000 tested, 6.9% active | Potency, µM (titrated, usually from 57.5 µM), for inactives: at the highest dose activity change, negative = inhibition, usual class: inhibitors;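 note: plate controls were vehicle for no effect and reference inhibitor for full effect; nearly all actives have a fitted effect of over 55% in size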
Target sequence (P08659 whole entry, looked up): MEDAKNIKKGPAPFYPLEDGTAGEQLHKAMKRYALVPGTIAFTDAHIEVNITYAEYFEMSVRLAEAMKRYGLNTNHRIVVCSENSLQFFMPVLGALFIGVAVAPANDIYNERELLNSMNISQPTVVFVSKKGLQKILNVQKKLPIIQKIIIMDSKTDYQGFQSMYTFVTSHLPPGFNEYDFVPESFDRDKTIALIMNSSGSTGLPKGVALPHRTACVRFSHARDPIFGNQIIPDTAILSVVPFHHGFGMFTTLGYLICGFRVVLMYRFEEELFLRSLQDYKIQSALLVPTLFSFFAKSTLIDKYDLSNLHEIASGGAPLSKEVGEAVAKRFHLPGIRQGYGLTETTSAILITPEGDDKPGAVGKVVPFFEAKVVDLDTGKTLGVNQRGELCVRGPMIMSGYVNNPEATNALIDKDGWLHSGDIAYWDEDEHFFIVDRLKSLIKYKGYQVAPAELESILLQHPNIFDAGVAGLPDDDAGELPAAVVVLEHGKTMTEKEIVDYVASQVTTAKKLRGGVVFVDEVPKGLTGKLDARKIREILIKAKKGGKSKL
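Purified P. pyralis luciferase, 10 nM final, with Km-level 10 uM D-luciferin and 10 uM ATP in 50 mM Tris acetate pH 7.5, 10 mM Mg acetate, 0.01% Tween-20, 0.05% BSA; 6-point qHTS titration about 60 µM downward; luminescence read.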
SMN2 splice up: enhancers of SMN2 splice variant expression; Potency, µM (highest dose often 46.1 µM), for the others: at the highest dose activity change, positive = activation, actives largely listed as activators; HEK293 SMN2-luciferase splicing reporter, luminescence, 30-36 h; 210,000 tested, 2.8% active; note: % of control where 0% means no effect; nearly all actives have a fitted effect of over 55% in size
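qHTS luciferase splicing reporter: luminescence rises when SMN2 exon 7 is included in transfected HEK293 cells. Compound exposure lasted 30-36 h at 37C, with 4.5 mM final sodium butyrate as control, followed by a ONE-Glo read.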
NPC1 prom act: activators of NPC1 promoter; Potency, µM (series often up to 9.22 µM), without a hit: at the top dose activation, actives largely listed as activators; 320,000 tested, 2.4% active; AID 485313; Huh7 NPC1 promoter luciferase reporter, 24 h; note: % of control where 0% means no effect; nearly all actives have a fitted effect of over 60% in size
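Stably transfected Huh7 (NPC1 promoter→luciferase), 1500 cells/well in Opti-MEM + 10% FBS, 2 h settle, then compound 24 h at 37 °C. Luminescence after 10 min with Amplite reagent.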
ELG1 genotox: inducers of genotoxicity in HEK293T ELG1-luciferase cells; 330,000 tested, 1.3% active; HEK293T ELG1-luciferase reporter, luminescence, 16 h; Potency, µM (series often up to 46 µM), inactives show at the highest dose activity change, positive = activation, usual class: activators; AID 504466; note: % of control where 0% means no effect; nearly all actives have a fitted effect of over 60% in size
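Screening used a luciferase reporter fused to human ELG1 in HEK293T cells. Luminescence was read on a CCD plate imager after 16 hr exposure and 30 min ONE-Glo incubation.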
Luc counter: blocks Kinase-Glo luciferase, a counter-screen artifact | Kinase-Glo luciferase, ATP luminescence, 8 min | 200,000 tested, 0.28% active | Potency, µM (series often up to 38.3 µM), for inactives: top-dose activity change, negative = inhibition, usual class: inhibitors | AID 1379; note: % is set by controls: 0 for no effect and ±100 for the full control effect; nearly all actives have a fitted effect of over 60% in size
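Kinase-Glo luciferase light output from ATP and luciferin was measured with 10 uM ATP, within the enzyme's linear range. Buffer: 50 mM imidazole pH 7.2, 50 mM KCl, 7 mM MgCl2, 0.01% Tween 20, 0.05% BSA; luminescence read after 8 min at ambient temperature.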
Active calls of the source: *; ? = inconclusive; . = not tested or not shown; ! = a repeat was not active; [ ] = another dose, or the depositor's remark. Shown are actives, neighbours in structure and some others; about 7.5% of the full set was active somewhere. Calls come from the whole dose curve; as a rule, active = well fitted curve in the direction sought with a large enough effect; inconclusive = small, poorly fitted or top-dose-only effect, or another doubt; inactive = no such curve, though single readings can be large; an effect the other way counts as inactive or inconclusive. Potency is the fitted concentration of half-maximal effect.

SMILES	Rab9 prom act	FLuc modulator	SMN2 splice up	NPC1 prom act	ELG1 genotox	Luc counter
Cc1ccc(OCCOc2cccc3ccc(C)nc23)c([N+](=O)[O-])c1	2%	21µM*	18%	6%	0%	0%
Cc1c(C(=O)N2CCc3ccccc3C2)oc2ccccc12	22%	24µM*	.	?	15%	.
CCN(CC)S(=O)(=O)c1cccc(C(=O)N/N=C/c2ccccn2)c1	1%	?	3%	-4%	0%	-1%
Cc1ncc(CO)c(CO)c1O	-5%	5%	6%[20.6 µM]	-3%	2%	3%[17.1 µM]
Cc1cccnc1NC(=O)CNC(=O)c1cccs1	-5%	1%	.	-3%	0%	.
Cc1ccc(NC(=O)COc2ccccc2C(N)=O)cc1S(=O)(=O)N1CCCCCC1	-26%	24µM*	.	-22%	-3%	.
N=C1C(c2nc3ccccc3[nH]2)=C(O)CN1c1ccccc1	?	8.5µM*	19%	23%	21µM*	4%
Cc1ccc(-c2cc(NC(=O)c3ccccc3Cl)on2)cc1	.	?	13µM*	.	.	.
CCOc1cccc(C(=O)c2ccc(O)c(O)c2O)c1	.	.	11%	.	.	-7%
CNC(C)C#Cc1ccc2sc3cccc(OC)c3c(=O)c2c1 (stereo unspecified)	18%	?	.	6%	5%	.
Cc1cc(/C=N\O)c(C)n1-c1ccncc1	3%	0%	17%	-2%	2%	-1%
Cc1ccc(Nc2ncnc3c2cnn3-c2ccccc2)c(C)c1	.	19µM*	.	.	.	.
COc1cccc(/C=N/NC(=O)c2cnccn2)c1	11%	12µM*	17%	16%	14%	-8%
CCCn1c(=O)c2sccc2n2c(CCCC(=O)N3CCN(c4cccc(Cl)c4)CC3)nnc12	.	5%	.	.	.	.
O=C(Cc1nc(=O)c2ccccc2s1)Nc1ccccc1	0.32µM*	0.54µM*	2.5µM*	0.71µM*	?	?
C#C[C@]1(O)CC[C@@H]2[C@H]3CCc4cc(OC)ccc4[C@@H]3CC[C@@]21C	.	.	2%[20.6 µM]	.	.	2%[17.1 µM]
CCn1c2ccc(Cl)cc2c2nc3ccccc3nc21	7%	?	-11%	-5%	0%	-2%
FC(F)Sc1ccc(NC(=S)NCC2CCCCC2)cc1	8%	24µM*	25%	8%	?	-2%
COC(=O)N[C@@H](CCc1ccccc1)[C@]1(C(=O)OC)CCCC1=O	.	.	10%	.	.	0%
CCOC(=O)C1CCN(C(=O)/C=C/c2ccccc2)CC1	1.1µM*	24µM*	11µM*	1.4µM*	14%	-2%
CCOC(=O)CSc1nnc(-c2ccccc2)c(-c2ccccc2)n1	-1%	-3%	.	-4%	-2%	.
O=C(NNC(=O)c1ccccc1Cl)c1ccncc1	-7%	-9%	-2%	-2%	0%	-1%
COC(=O)c1c(-c2cccnc2)csc1NC(=O)c1ccc2c(c1)OCO2	1.6µM*	1.3µM*	.	2.5µM*	2.9µM*	.
O=C(Cc1ccccc1)Nc1ccc2c(c1)OC1(CCCC1)O2	2.5µM*	4.8µM*	.	2.5µM*	?	.
CCCCNc1nc(C)nc2c1nc(-c1ccccc1)n2CC(C)(C)CN(C)C	.	.	-5%	.	.	-2%
SMILES	Rab9 prom act	FLuc modulator	SMN2 splice up	NPC1 prom act	ELG1 genotox	Luc counter
COc1ccc(Nc2cc(C(=O)NCc3ccccc3)c3ccccc3n2)c(OC)c1	.	8.5µM*	-1%	.	.	.
O=C(CSc1nnc(COc2ccc(Cl)cc2)o1)Nc1ccccc1	.	-11%	.	.	.	.
O=C(c1ccc(F)cc1)n1ccc(-c2cnc(-c3ccccc3)s2)n1	0.71µM*	?	13µM*	1µM*	0.82µM*	-1%
Cc1nc(SCCC(=O)O)c2cc(-c3ccccc3)sc2n1	-12%	0.67µM*	.	-7%	15%	.
Cc1c(C(=O)Nc2nc(-c3ccccn3)cs2)oc2ccccc12	7%	9.5µM*	.	16%	-1%	.
COc1ccc(-c2nc(-c3cccs3)no2)cc1	0.1µM*	0.085µM*	.	0.32µM*	?	.
Nc1ccc(C(=O)OCCc2ccccc2)cc1	3.2µM*	0.6µM*	.	3.5µM*	?	.
COc1ccc(C(=O)Nn2c(C)nc3ccccc3c2=O)cc1[N+](=O)[O-]	-1%	1%	.	1%	0%	.
Cc1ccc2nc(-c3cc(N)cc(N)c3)oc2c1	?	0.38µM*	?	?	7%	?
COc1ccc(CCNC(=O)c2cc(S(=O)(=O)N3CCOCC3)cn2C)cc1OC	0%	-4%	.	2%	0%	.
O=C(c1ccc(-c2nc3ccccc3s2)o1)N1CCN(c2ccccc2O)CC1	?	17µM*	.	?	-9%	.
CCCNC(=O)c1cc2cc([N+](=O)[O-])ccc2s1	-8%	0%	-13%	-2%	0%	1%
CC(=O)Nc1ccc2nc(NC(=O)CCc3ccccc3)sc2c1	?	-16%	-1%	-2%	-2%	0%
CNC(C)C#Cc1c(-c2cc(OC)c(OC)c(OC)c2)noc1C (stereo unspecified)	-1%	0%	.	-4%	9%	.
CCc1ccccc1NC(=O)CCc1c(C)nc2cc(-c3ccccc3)nn2c1C	.	2%	-2%	.	.	.
COc1ccc2oc(=N)c(C(=O)Nc3ccccc3Cl)cc2c1	2.5µM*	0.54µM*	.	3.5µM*	?	.
Nc1nonc1-c1nc2ccccc2n1CC(=O)N/N=C/c1ccc(-c2cccc(C(=O)O)c2)o1	-3%	27µM*	14%	0%	5%	1%
COc1ccc(OCC(=O)NC(=S)N2CCCc3ccccc32)cc1	-1%	27µM*	15%	7%	10µM*	-5%
COc1ccc(OC)c(Nc2ncnc3c2cnn3-c2cccc(Cl)c2)c1	.	0%	.	.	.	.
COc1ccc(NC(=O)/C(C#N)=C/c2ccc(-c3ccc(Cl)c(C(=O)O)c3)o2)cc1	3.5µM*	0.48µM*	.	?	?	.
Cc1cc(C(=O)COc2ccc3ccc(=O)oc3c2)c(C)n1Cc1cccs1	12%	?	-28%	5%	-2%	-1%
C/C(=N\NC(=O)c1c(Cl)c(C)nn1C)c1cccc(NC(=O)C2CCCC2)c1	2%	17µM*	.	-3%	-4%	.
CCc1ccc(C(=O)Nc2cc3c(cc2Cl)OCCCO3)cc1	1.6µM*	6µM*	25µM*	1.8µM*	?	-1%
COc1cccc(-c2cc(C(=O)N3CCCCCC3)no2)c1	0.32µM*	2.1µM*	3.2µM*	0.56µM*	1.5µM*	-8%

High-throughput results from PubChem.
